# According to PubChem BioAssay (EPA / NIEHS):
# Inconclusive results are not listed. Activity calls are given as the source filed them. Rule for the calls: active = hit-call score of the fitted dose curve at least 0.9, where 1 is the maximum; inconclusive = response in the unintended direction; inactive = score below 0.9.
# Biological target: Bile acid receptor (Homo sapiens) (UniProt Q96RI1)
# Experiment: OT_FXR_FXRSRC1_1440: Odyssey Thera (OT) 24-hour HEK293T Protein-Complementation Assay for Farnesoid X receptor/SRC-1 Co-activator (AID 2283384)
# Experimental: OT_FXR_FXRSRC1_1440 is a cell-based assay that uses HEK293T, a human kidney cell line, with measurements taken at 24 hours after chemical dosing in a 384-well plate.OT_FXR_FXRSRC1_1440 is one of one assay component(s) measured or calculated from the OT_FXR_FXRSRC1_1440 assay. It is designed to make measurements of protein fragment complementation, a form of binding reporter, as detected with fluorescence intensity signals by Protein-fragment Complementation technology.Data from the assay component OT_FXR_FXRSRC1_1440 was analyzed into 1 assay endpoint. This assay endpoint, OT_FXR_FXRSRC1_1440, was analyzed in the positive analysis fitting direction relative to DMSO as the negative control and baseline of activity. Using a type of binding reporter, measures of receptor for gain-of-signal activity can be used to understand the binding at the pathway-level as they relate to the gene NR1H4. Furthermore, this assay endpoint can be referred to as a primary readout, because the performed assay has only produced 1 assay endpoint. To generalize the intended target to other relatable targets, this assay endpoint is annotated to the nuclear receptor intended target family, where the subfamily is non-steroidal.
# Protein-fragment complementation assay, or PCA, is a method for the identification and quantification of protein-protein interactions. In the PCA, the proteins of interest ("bait" and "prey") are each covalently linked to fragments of a third protein (e.g. DHFR, which acts as a "reporter"). Interaction between the bait and the prey proteins brings the fragments of the reporter protein in close proximity to allow them to form a functional reporter protein whose activity can be measured.
# Sequence of Bile acid receptor (Homo sapiens) (Q96RI1 whole entry, looked up): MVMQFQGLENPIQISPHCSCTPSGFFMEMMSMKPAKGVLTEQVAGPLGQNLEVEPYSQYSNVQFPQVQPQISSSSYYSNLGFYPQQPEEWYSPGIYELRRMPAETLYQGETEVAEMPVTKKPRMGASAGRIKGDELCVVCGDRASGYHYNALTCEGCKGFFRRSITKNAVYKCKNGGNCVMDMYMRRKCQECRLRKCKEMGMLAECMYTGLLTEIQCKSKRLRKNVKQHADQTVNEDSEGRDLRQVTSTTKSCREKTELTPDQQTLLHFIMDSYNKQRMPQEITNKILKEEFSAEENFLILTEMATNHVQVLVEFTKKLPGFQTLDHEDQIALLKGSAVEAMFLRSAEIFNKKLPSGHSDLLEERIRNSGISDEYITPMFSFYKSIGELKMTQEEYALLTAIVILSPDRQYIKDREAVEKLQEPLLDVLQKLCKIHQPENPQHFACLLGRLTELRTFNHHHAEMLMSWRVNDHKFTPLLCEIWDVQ
Compound,outcome,AC50
O=S(=O)(O)c1ccccc1,inactive,
CCCCCCc1ccc(N)cc1,,6.61 µM (active)
CCCCCCCCCC=CCC1CC(=O)OC1=O (configuration not stated),inactive,
OCC(CO)(CBr)CBr,inactive,
CCCCc1oc2ccccc2c1C(=O)c1cc(I)c(OCCN(CC)CC)c(I)c1,,8.87 µM (active)
C=CC(C)(CCC=C(C)C)OC(C)=O (configuration not stated),inactive,
Cc1cc(C(C)(C)C)c(O)c(C(C)(C)C)c1,,11.4 µM (active)
NCc1cccc(CN)c1,inactive,
CCCCCCCCCCCCOC(=O)c1cc(O)c(O)c(O)c1,inactive,
CCCCCCC(C)(C)C(=O)O,inactive,
COc1cc([N+](=O)[O-])ccc1N,,28 µM (active)
O=C(CCCN1CCC(O)(c2ccc(Cl)cc2)CC1)c1ccc(F)cc1,inactive,
CCCCCC(C)OC(=O)COc1ccc(Cl)c2cccnc12 (configuration not stated),,22.7 µM (active)
CN(Cc1cnc2nc(N)nc(N)c2n1)c1ccc(C(=O)N[C@@H](CCC(=O)O)C(=O)O)cc1,inactive,
Cc1cc(C(=C2C=CC(=Nc3ccc(S(=O)(=O)O)cc3)C=C2)c2ccc(Nc3ccc(S(=O)(=O)O)cc3)cc2)cc(S(=O)(=O)O)c1N,inactive,
Cc1[nH]nc2c1N=C(c1ccccc1Cl)c1cc([N+](=O)[O-])ccc1N2,,0.279 µM (active)
CCCCC=O,inactive,
